Results filed as inconclusive are left out. Where a call stands in place of a potency, no number is given. Active and inactive are the calls of the source. The call rests on the fitted dose curve; in most records, active means well fitted activation curve with a large enough effect in the signal ratio in the repeat runs (not every such curve was filed as active); inconclusive means weak or mixed curves, or effect the other way; inactive means no such curve, though single readings can be large or run the other way; the % refers to the signal ratio.

Sequence of Peroxisome proliferator-activated receptor gamma (Homo sapiens) (P37231 whole entry, looked up): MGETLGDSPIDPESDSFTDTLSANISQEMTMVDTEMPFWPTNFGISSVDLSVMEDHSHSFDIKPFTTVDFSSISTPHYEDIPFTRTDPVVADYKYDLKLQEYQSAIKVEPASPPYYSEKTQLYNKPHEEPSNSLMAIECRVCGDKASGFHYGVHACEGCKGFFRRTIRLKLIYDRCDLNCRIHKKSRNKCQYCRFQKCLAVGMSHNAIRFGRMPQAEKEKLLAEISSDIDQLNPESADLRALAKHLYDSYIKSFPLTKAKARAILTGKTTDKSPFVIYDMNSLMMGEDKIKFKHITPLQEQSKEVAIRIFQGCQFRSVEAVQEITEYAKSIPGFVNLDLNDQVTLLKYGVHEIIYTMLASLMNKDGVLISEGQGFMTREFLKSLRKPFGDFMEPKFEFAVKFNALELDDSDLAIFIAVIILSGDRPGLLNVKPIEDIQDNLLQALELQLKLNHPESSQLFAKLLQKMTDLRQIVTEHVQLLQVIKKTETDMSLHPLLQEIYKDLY

The experiment deals with Peroxisome proliferator-activated receptor gamma (Homo sapiens) (UniProt P37231). In words: qHTS assay to identify small molecule agonists of the peroxisome proliferator-activated receptor gamma (PPARg) signaling pathway (AID 743094). The settings on record: HEK293H PPARg-UAS-bla, beta-lactamase FRET ratio, 17 h; series mostly up to 57 µM. An excerpt:
U.S. Tox21 Program National Center for Advancing Translational Sciences [NCATS] NIH Chemical Genomics Center [NCGC] U.S. Environmental Protection Agency [EPA] National Institutes of Environmental Health Sciences [NIEHS] National Toxicology Program [NTP] U.S. Food and Drug Administration [FDA] Tox21 Assay Overview: The peroxisome proliferator-activated receptors (PPARs) are lipid-activated transcription factors of the nuclear receptor superfamily with three distinct subtypes namely PPAR alpha, PPAR delta (also called PPAR beta) and PPAR gamma (PPARg). All these subtypes heterodimerize with Retinoid X receptor (RXR) and these heterodimers regulate transcription of various genes. PPAR-gamma receptor (glitazone receptor) is involved in the regulation of glucose and lipid metabolism. To identify the compounds that activate PPAR-gamma signaling, GeneBLAzer PPAR gamma UAS-bla HEK293H cell line (Invitrogen, Carlsbad, CA, USA) containing a beta-lactamase reporter gene under control of the control of an upstream activator sequence (UAS) stably integrated into HEK293H cells was used to screen Tox21 compound library.
Tox21 Assay Protocol Summary: PPARg-bla cells were dispensed at 3000 cells/6uL/well in 1536-well black wall/clear bottom plates using a Multidrop Combi (Thermo Fisher Scientific, Waltham, MA) dispenser. After the assay plates were incubated at 37C and 5% CO2 for 5 h, 23 nL of compounds dissolved in DMSO, positive controls or DMSO only was transferred to the assay plate by a Pintool station (Kalypsys, San Diego, CA). The assay plates were incubated at 37C for 17 h. After 1 uL of LiveBLAzerTM B/G FRET substrate was added using a Bioraptr Flying Reagent Dispenser (FRD) workstation (Beckman Coulter, Indianapolis, IN, USA), the plates were incubated at room temperature for 1 h, and fluorescence intensity was measured by an Envision plate reader (PerkinElmer, Shelton, CT).
`Cc1ccc2c(c1N)C(=O)c1ccccc1C2=O`: the Potency result was “inactive”.

As to `CC(C)(C)c1ccccc1O`, the Potency entry is “inactive”.

`O=C(O)CC[N+](=O)[O-]`: the Potency result was “inactive”.

In the case of `Oc1cc(Cl)ccc1Cl`, the Potency result is “inactive”.

For `Oc1ccc(-c2ccccc2)cc1`, the Potency entry is “inactive”.

For `O=[N+]([O-])c1cccc2ccccc12`, the Potency entry was “inactive”.

Turning to `NCc1cccnc1`, the Potency entry is “inactive”.

For `O=S(=O)(Oc1ccc(Cl)cc1)c1ccc(Cl)cc1`, the Potency result is “inactive”.

`COP(=S)(OC)Oc1cc(Cl)c(Cl)cc1Cl`: the Potency result was “inactive”.

For `O=[N+]([O-])c1c(Cl)c(Cl)c(Cl)c(Cl)c1Cl`, the Potency entry is “inactive”.

Consider `CCCCOCCOP(=O)(OCCOCCCC)OCCOCCCC`, for which the Potency result is “inactive”.

Regarding `Cc1ccc(OP(=O)(Oc2ccc(C)cc2)Oc2ccc(C)cc2)cc1`, the Potency result was “inactive”.

As to `CC(O)CCO` (stereo not given), the Potency entry was “inactive”.

As for `C#C[C@]1(O)CC[C@H]2[C@@H]3CCC4=CC(=O)CC[C@]4(C)[C@H]3CC[C@@]21C`, the Potency entry is “inactive”.

Regarding `Brc1ccc(Oc2cc(Br)c(Br)cc2Br)c(Br)c1`, the Potency entry is “inactive”.

Regarding `CC(C)NC(C)C`, the Potency result is “inactive”.

As for `COc1ccc(C=O)cc1`, the Potency result was “inactive”.

As for `C=CCN(CC=C)C(=O)C(Cl)Cl`, the Potency entry was “inactive”.

As to `CCCCN(CC)c1c([N+](=O)[O-])cc(C(F)(F)F)cc1[N+](=O)[O-]`, the Potency result is “inactive”.

As for `C=C(C)[C@H]1Cc2c(ccc3c2O[C@@H]2COc4cc(OC)c(OC)cc4[C@@H]2C3=O)O1`, the Potency entry was “inactive”.

For `CCOc1cc(Oc2ccc(C(F)(F)F)cc2Cl)ccc1[N+](=O)[O-]`, the Potency result was “inactive”.

With `CCOC(=O)C(C)OC(=O)c1cc(Oc2ccc(C(F)(F)F)cc2Cl)ccc1[N+](=O)[O-]` (stereo not given), the Potency result was “inactive”.

`c1ccc(N=Nc2ccccc2)cc1`: the Potency entry was “inactive”.

For the molecule `CCOCN(C(=O)CCl)c1c(C)cccc1CC`, the Potency result is “inactive”.

As to `CCCCCCCCCCCOC(=O)c1ccccc1C(=O)OCCCCCCCCCCC`, the Potency entry is “inactive”.

`C=CCc1ccc(OC)cc1`: the Potency entry was “inactive”.

As to `Oc1cc(Cl)ccc1Oc1ccc(Cl)cc1Cl`, the Potency result was “inactive”.

Regarding `Cc1c(COC(=O)[C@@H]2[C@H](/C=C(\Cl)C(F)(F)F)C2(C)C)cccc1-c1ccccc1`, the Potency entry is “inactive”.

On to `C=C(C)C(=O)OCC1CO1` (stereo not given), for which the Potency result is “inactive”.

For the molecule `c1nc[nH]n1`, the Potency result is “inactive”.

For `Nc1ccc(Cl)cc1N`, the Potency entry is “inactive”.

In the case of `NC(=S)Nc1ccccc1`, the Potency result was “inactive”.

For the molecule `COc1ccc(C(CN(C)C)C2(O)CCCCC2)cc1` (stereo not given), the Potency result is “inactive”.

As for `CNC(=O)N(C)c1nnc(C(C)(C)C)s1`, the Potency entry is “inactive”.

As for `O=P(O)(O)CCCl`, the Potency entry is “inactive”.

With `C[C@]12CCC(=O)C(O)=C1CC[C@@H]1[C@@H]2CC[C@]2(C)C(=O)CC[C@@H]12`, the Potency entry was “inactive”.

`CC(C)c1ccc(CO)cc1`: the Potency entry was “inactive”.

Consider `C=CCc1ccc2c(c1)OCO2`, for which the Potency entry is “inactive”.

Consider `N[C@@H](Cc1ccc(N(CCCl)CCCl)cc1)C(=O)O`, for which the Potency entry was “inactive”.

Turning to `Cc1cccc(N)c1N`, the Potency entry is “inactive”.

For the origin of these results see PubChem BioAssay (Tox21).
